Screens (PubChem)
MPTP inh: mitochondrial permeability transition pore inhibitors, primary screen, biochemical, isolated mouse mitochondria, absorbance; AID 602449, 2012; inhibition, % at 10 µM; 1.4% of 360,000 active; Ca2+ swelling absorbance, 30 min;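 active means inhibition of 50% or more, scaled per plate between neutral and stimulator controls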;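 further: 0% = DMSO wells given calcium and 100% = 1 mM EGTA wells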
Mdm2-MdmX inh: inhibitors of human Mdm2-MdmX association, primary screen, cell-based, luminescence, split luciferase, SaOS-2, uHTS. 3% of 330,000 active. AID 485346, 2010. inhibition, % at 8 µM. SaOS-2 split-luciferase Mdm2/MdmX complementation;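 active means inhibition of at least 50% at 8 µM in the primary screen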
Target sequence (O15151 whole entry, looked up): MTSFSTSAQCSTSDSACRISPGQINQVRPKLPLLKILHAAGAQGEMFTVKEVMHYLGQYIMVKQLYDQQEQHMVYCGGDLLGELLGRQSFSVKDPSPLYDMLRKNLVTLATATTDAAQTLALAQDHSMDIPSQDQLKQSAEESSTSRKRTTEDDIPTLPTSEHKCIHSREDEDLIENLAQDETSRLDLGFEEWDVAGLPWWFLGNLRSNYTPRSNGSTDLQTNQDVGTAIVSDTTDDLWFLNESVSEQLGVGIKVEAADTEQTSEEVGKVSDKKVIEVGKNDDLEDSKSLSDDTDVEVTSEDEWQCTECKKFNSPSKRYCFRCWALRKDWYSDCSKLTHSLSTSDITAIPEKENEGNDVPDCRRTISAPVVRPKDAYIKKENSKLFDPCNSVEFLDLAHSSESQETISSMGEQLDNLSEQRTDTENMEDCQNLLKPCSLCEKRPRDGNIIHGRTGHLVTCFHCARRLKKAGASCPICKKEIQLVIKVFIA
Target sequence (Q00987 whole entry, looked up): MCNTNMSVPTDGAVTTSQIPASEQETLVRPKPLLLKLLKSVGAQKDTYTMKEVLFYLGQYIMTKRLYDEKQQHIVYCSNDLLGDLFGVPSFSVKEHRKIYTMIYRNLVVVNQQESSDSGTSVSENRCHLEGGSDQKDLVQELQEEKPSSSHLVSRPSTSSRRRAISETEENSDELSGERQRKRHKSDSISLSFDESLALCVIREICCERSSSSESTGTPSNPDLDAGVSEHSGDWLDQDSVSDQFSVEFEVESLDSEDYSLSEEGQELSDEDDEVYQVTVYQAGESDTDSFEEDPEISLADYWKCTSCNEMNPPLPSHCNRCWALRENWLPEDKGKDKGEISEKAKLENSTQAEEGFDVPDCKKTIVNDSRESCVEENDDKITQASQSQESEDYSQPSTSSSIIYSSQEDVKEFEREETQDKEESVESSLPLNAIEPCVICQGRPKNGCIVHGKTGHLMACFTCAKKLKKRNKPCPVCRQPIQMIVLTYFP
CSC inhib: cancer stem cell viability inhibitors, primary screen, luminescence; cancer stem cell-like cells viability; inhibition, % at 7.5 µM; 1.1% of 300,000 active; in the data active means inhibition above about 75%; inconclusive means no clear call, values can overlap the other calls; tested in HMLE shEcad cells
Beta apoptosis: inhibitors of cytokine-induced beta cell apoptosis, primary screen, luminescence | protection from apoptosis, % (test concentration not listed) | 0.8% of 300,000 active | INS-1E cytokine-induced death, ATP luminescence, 48 h; percent of positive-control rescue, neutral wells zero;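 active means Every replicate reaches about 75%, or at least half do and their mean reaches it too, limit read from the data; inconclusive means At least half of replicates reach the limit but their mean does not; inactive means Under half of replicates reach the limit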;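 further: 0% = cytokine-treated negative control wells and 100% = positive control rescue; higher means more ATP so stronger rescue from cytokine killing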
Calb FLC: C. albicans growth inhibition with fluconazole, primary screen, CaCi-2 strain, Alamar Blue fluorescence; AID 1979, 2009; C. albicans CaCi-2 (fluconazole-resistant clinical isolate) + fluconazole, 48 h; 0.57% of 300,000 active; growth inhibition, % (test concentration not listed);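 active means growth inhibition above about 58% in most replicates, limit read from the data, passing the limit was not always enough; inconclusive means exactly half the replicates above a set limit; inactive means most replicates below a set limit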;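 further: all wells also contain fluconazole at 8 µg/ml as a sub-toxic cotreatment; 0% = median of DMSO wells and 100% = median of geldanamycin control wells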
Mdm2-MdmX conf: Mdm2-MdmX complex disruptors, retested hits, confirmation, luminescence, single concentration; shares compounds with Mdm2-MdmX inh; Mdm2-MdmX binding, luminescent assay; inhibition, % at 8 µM; 55% of 10,000 active; AID 489028, 2010; in the data active means inhibition above about 40%
Full FLuc ctr: full-length luciferase signal inhibition, confirmation, counter-screen for Mdm2/MdmX interaction inhibitor project, cell-based, single concentration, SaOS-2 | inhibition, % at 8 µM | 77% of 6,200 active | shares compounds with Mdm2-MdmX inh | SaOS-2 full-length luciferase counterscreen, luminescence;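 active means mean inhibition at 8 µM reaching about 37%, which flags the compound as non-specific, limit read from the data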;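 further: p53-null SaOS-2 cells with luciferase driven by a doxycycline-inducible promoter; compound on cells about two nights before reading with doxycycline added after day one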
MPTP counter: fluorescence retest of MPTP screen hits in isolated mitochondria, single concentration. shares compounds with MPTP inh. membrane potential, Rhodamine 123 fluorescence. inhibition, % at 10 µM. 78% of 5,000 active. AID 624504, 2012; in the data active means inhibition above about 22%;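 further: 0% = DMSO vehicle and 100% = positive control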
MPTP swell DR: mitochondrial permeability transition pore inhibitors, dose response, biochemical, absorbance, uHTS hits. shares compounds with MPTP inh. isolated mitochondria swelling. IC50, µM. 58% of 780 active. AID 651561, 2012; in the data active means IC50 below about 20 µM
MPTP cs DR: fluorescent counter-screen in isolated mitochondria, dose response, counter-screen for MPTP inhibitor project, biochemical, fluorescence, uHTS hits; isolated mitochondria counterscreen, fluorescence read-out; AID 651564, 2012; IC50, µM; 49% of 780 active; shares compounds with MPTP inh; in the data active means IC50 below about 80 µM
Numbers without * were called inactive; i = inactive; u = inconclusive; x = no result given. Hits are enriched below; roughly 4.8% of the tested compounds scored in any of these assays.

SMILES	MPTP inh	Mdm2-MdmX inh	CSC inhib	Beta apoptosis	Calb FLC	Mdm2-MdmX conf	Full FLuc ctr	MPTP counter	others
CC(=O)c1c(C)[nH]c(C(=O)OCC(=O)Nc2ccc(C)cc2[N+](=O)[O-])c1C	100*	51*	-8	123*	24	37	58*	90*
CC(C)(C)c1ccc(C(=O)Nc2ccc(CN3CCS(=O)(=O)CC3)cc2)cc1	1	0	6	2	9	x	x	x
Cn1c(CNc2nc3ccccc3n2CCN2CCCCC2)nc2ccccc21	0	12	-6	3	u	x	x	x
CCc1nc2c(OCc3ccc(C(F)(F)F)cc3)cccn2c1N(C)C(=O)c1ccc(C)cc1	0	x	x	x	x	x	x	x
CCNC(=S)NNC(=O)C(c1ccccc1)c1ccccc1	1	17	-6	-5	0	x	x	x
CN1CCN(C(=O)C[C@H]2CC[C@H]3[C@@H](COC[C@@H](O)CN3C(=O)C3CCCC3)O2)CC1	0	x	x	x	x	x	x	x
N=c1c2c(-c3ccccc3)c(-c3ccccc3)n(Cc3ccccc3)c2ncn1CCCn1ccnc1	56*	100*	37	4	1	90*	10	1
Cc1cc(NC(=O)CSc2nnc3ccc(-c4ccccc4)nn23)no1	0	x	x	x	x	x	x	x
O=C(CN1C(=O)c2ccccc2S1(=O)=O)NCc1cccs1	0	15	x	x	0	x	x	x
O=C(N/N=C/c1c(O)ccc2ccccc12)c1[nH]ncc1Br	55*	65*	108*	103*	46	76*	41*	55*
COCCCN1C(=O)C(CC(=O)NC2CC2)CC(C(=O)N(C(C)C)C(C)C)=C1C (configuration not stated)	0	x	x	x	x	x	x	x
O=C(NC(=S)Nc1nc2c(s1)CSc1ccccc1-2)c1ccccc1	95*	68*	-6	17	43	8	x	91*
Cc1ccccc1-c1nc(CN2CCC(C(=O)NC3CCN(Cc4ccccc4)CC3)CC2)c(C)o1	68*	99*	19	-4	-2	58*	75*	-8	MPTP swell DR=i;MPTP cs DR=75*
CCCNC(=O)N[C@H]1CC[C@@H](CCn2cc(-c3cccc(F)c3)nn2)O[C@@H]1CO	1	x	x	x	x	x	x	x
CN=C1c2c(-c3ccccc3)c3cc(OC)ccc3n2CCN1C	68*	51*	-6	-4	-20	21	x	-5	MPTP swell DR=10*;MPTP cs DR=>80
COC(=O)c1cn[nH]c1NC(=S)Nc1ccc(C)cc1Cl	96*	52*	-8	7	18	-12	x	75*
CCCCn1c(NC(=O)c2ccccc2Cl)c(C#N)c2nc3ccccc3nc21	96*	58*	59	19	-1	24	x	70*
COc1cccc(C(C(=O)NCc2ccccc2)N2CCN(C(=O)C3CCCO3)CC2)c1OC (configuration not stated)	-1	x	x	x	x	x	x	x
Cc1cc(C)n(-c2nc(NC(C)C)nc(NC(C)C)n2)n1	0	31	-15	18	-21	x	x	x
Cc1cc(/C=C2\Sc3ccccc3N2C)cc(C)[n+]1CC1CCCO1 (configuration not stated)	75*	87*	x	x	x	90*	21	84*
C=C1CCCC2OC(CC3=CC4/C(C)=C/CC(C)CC(/C=C(\C)C(O)C5CC(O)C(O)C(CCC(O)/C=C/C(C)=C/CCC6=NCCC(C3)C64C)O5)OC(=O)CC3OC(C(O)C1)C(O)C3O)CC(O)C2O (configuration not stated)	-3	x	x	x	x	x	x	x
COc1ccc(NC(=O)c2cc([N+](=O)[O-])ccc2O)cc1	92*	81*	82*	57	83*	76*	53*	95*
COc1ccc(C(=O)c2cn(-c3cccc(Br)c3)nc2C(C)=O)cc1	5	22	-31	5	-20	x	x	x
COc1ccc(Nc2nc(-c3cccc([N+](=O)[O-])c3)nc3ccccc23)cc1	53*	55*	124*	11	-5	14	x	25*
CCC(=O)C1CCCN(C(=O)c2ccc3nc(-c4cccc(OC)c4)oc3c2)C1 (configuration not stated)	0	7	-4	3	18	x	x	x
SMILES	MPTP inh	Mdm2-MdmX inh	CSC inhib	Beta apoptosis	Calb FLC	Mdm2-MdmX conf	Full FLuc ctr	MPTP counter	others
COc1ccc(S(=O)(=O)N2CCC3CC2c2c(-c4ccc(C(F)(F)F)cc4)cccc23)cc1 (configuration not stated)	0	x	x	x	x	x	x	x
Cn1nc(C(C)(C)C)cc1C(=O)N1CCCCC1c1cc(C(=O)Nc2ccc(F)c(Cl)c2)no1 (configuration not stated)	7	x	x	x	x	x	x	x
CCCCOc1ccc(Br)cc1/C(C)=N/NC1=NCCN1	67*	89*	-12	56	27	64*	39*	92*
COCCNc1nc(Nc2ccc(C)cc2C)c2sccc2n1	1	x	x	x	x	x	x	x
CCOC(=O)c1cc([N+](=O)[O-])sc1NC(=O)c1ccc(S(=O)(=O)N2CC3(C)CC2CC(C)(C)C3)cc1 (configuration not stated)	91*	95*	44	32	-5	51*	57*	4	MPTP swell DR=2.4*;MPTP cs DR=<2.5*
CCOc1ccc(C2C=C(c3ccc(C)cc3)Nc3nnnn32)cc1 (configuration not stated)	73*	50*	14	0	3	12	x	26*
Cc1ccc(CSC(Nc2ccc(F)cc2)=C(C#N)C#N)cc1	95*	91*	7	117*	1	92*	24	93*
CC(C)C[C@@H]1COc2cc(N3CC[C@H](O)C3)ccc2S(=O)(=O)N1	0	x	x	x	x	x	x	x
Cc1ccccc1N1CC(C(=O)Nc2ccncc2)CC1=O (configuration not stated)	-1	5	-18	x	-5	x	x	x
Cc1c(C(=O)N/N=C/c2ccc(Cl)cc2)[nH]c2ccc(Cl)cc12	96*	63*	57	35	6	62*	91*	67*
Cc1ccc(S(=O)(=O)N(C)c2ccc3c(c2)C(=O)c2ccccc2-3)cc1	-2	x	x	x	x	x	x	x
OC(COc1ccc(CNCCc2ccc(C(F)(F)F)cc2)cc1)CN1CCCCC1 (configuration not stated)	67*	100*	16	6	-11	99*	53*	-11
CCOC(=O)C1(C)CCN1C(=O)c1ccccc1Br (configuration not stated)	0	x	x	x	x	x	x	x
